Reference: PubChem BioAssay AID624330 (Southern Research Specialized Biocontainment Screening …, 2012)
Hit rate of the full screen: of about 340,000 compounds, about 2,100 (0.62%) were called active.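 The calls were made as follows: active = first-screen hits whose inhibition reached a set limit at any dose in the follow-up dose series; inconclusive = inhibition above the set first-screen limit but never retested; inactive = the rest.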 These entries were drawn from the full list. Entries with a potency or affinity are not part of this list.

Target: Rac GTPase-activating protein 1 (Homo sapiens) (UniProt Q9H0H5)
Experiment: blockers of MgcRacGAP-driven Rac1 GTP hydrolysis – biochemical, ADP Hunter fluorescence, primary and confirmatory, confirmation (AID 624330);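 also: fluorescence reports GDP produced by GAP-driven GTP hydrolysis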
Settings: MgcRacGAP-stimulated Rac1 GTP hydrolysis, at 30 µM, stronger effect = higher value, GST-tagged Rac1 F28L mutant substrate

Sequence of Rac GTPase-activating protein 1 (Homo sapiens) (Q9H0H5 whole entry, looked up): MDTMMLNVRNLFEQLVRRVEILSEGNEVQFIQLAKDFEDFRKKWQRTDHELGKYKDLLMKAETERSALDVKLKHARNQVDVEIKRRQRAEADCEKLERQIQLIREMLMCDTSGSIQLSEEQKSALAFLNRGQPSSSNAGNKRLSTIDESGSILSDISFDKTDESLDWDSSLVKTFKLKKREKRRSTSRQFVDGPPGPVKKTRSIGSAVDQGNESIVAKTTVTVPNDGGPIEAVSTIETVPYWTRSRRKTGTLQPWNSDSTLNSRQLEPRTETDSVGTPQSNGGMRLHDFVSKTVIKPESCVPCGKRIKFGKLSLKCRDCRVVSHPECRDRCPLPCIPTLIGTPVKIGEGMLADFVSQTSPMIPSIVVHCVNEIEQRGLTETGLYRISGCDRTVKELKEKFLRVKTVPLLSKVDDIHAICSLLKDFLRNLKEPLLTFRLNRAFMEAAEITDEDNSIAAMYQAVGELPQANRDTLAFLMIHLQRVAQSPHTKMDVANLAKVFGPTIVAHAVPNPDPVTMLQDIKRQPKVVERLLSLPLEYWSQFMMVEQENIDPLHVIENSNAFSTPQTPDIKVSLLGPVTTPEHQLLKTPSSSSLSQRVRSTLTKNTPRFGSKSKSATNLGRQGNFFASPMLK

inhibition, inactive:
COc1ccccc1N(CC(=O)NCC1CCCO1)C(=O)CCC(=O)Nc1cc(C)on1 (stereo not drawn) 2.95%, COc1ccc(-c2noc(CN(C)Cc3ccccc3)n2)cc1 15.4%, O=C(CCSCc1ccccc1Cl)NC1CCCCC1 5.37%, Nc1ccc2c(O)cc(S(=O)(=O)O)cc2c1 19.4%, COc1ccccc1Nc1ccc(NS(=O)(=O)c2ccc(C(C)=O)cc2)cc1 23.2%, Nc1cccc2cc(S(=O)(=O)O)ccc12 20.9%, O=Nc1c(O)ccc2cc(S(=O)(=O)O)ccc12 13.3%, Nc1cc(S(=O)(=O)O)cc2ccc(S(=O)(=O)O)cc12 6.2%, O=C(O)c1cc2cc(S(=O)(=O)O)ccc2cc1O 6.33%, O=P(c1ccccc1)(c1ccccc1)c1cc(S(=O)(=O)O)ccc1O 5.95%, COc1ccccc1Nc1ccc(N)cc1 10.5%, CCc1ccccc1NC(=O)c1ccc(NCCc2ccccc2)c([N+](=O)[O-])c1 10.6%, C/C(=N\NC(=O)c1cccs1)C(C)(C)C -0.86%, O=C(Nc1cccc(F)c1)Nc1ccnn1C1CCN(C(=O)c2ccccn2)CC1 4.39%, CC1CCCCC1NC(=O)c1ccco1 (stereo not drawn) 0.81%, COc1cccc(Oc2ccc3nnc(C(F)(F)F)n3n2)c1 -1.34%, C[C@@H](O)CNC(=O)c1[nH]cnc1C(=O)Nc1cccc(Cl)c1 16.2%, Nc1ccccc1-c1n[nH]c(=S)s1 25.6%, CCN(c1ccc(OC)cc1)S(=O)(=O)c1nnc(NC(=O)C(C)C)s1 3.54%, O=C(O)c1ccccc1C(=O)c1ccc(-c2ccccc2)cc1 8.16%, CCN1CCN(c2ccc(S(=O)(=O)N3CCOCC3)cc2NC(=O)c2ccccc2SC)CC1 3.45%, CCC(=O)Nc1cc(-c2nn(C)c(=O)c3ccccc23)ccc1OC 5.48%, O=C(COc1ncnc2cc([N+](=O)[O-])ccc12)NCCc1ccc(Cl)cc1 -7.58%, Cc1ccc(NC(=O)c2cc(NC(=O)c3ccco3)ccc2N2CCOCC2)cc1Cl -19.1%, O=S(=O)(O)c1cccc2cccc(Nc3ccccc3)c12 13.4%, CC(=O)Nc1ccc2c(O)cc(S(=O)(=O)O)cc2c1 6.64%, Cc1cc(=O)oc2cc(Nc3ccccc3)ccc12 6.98%, Nc1ccc(C(=O)Nc2ccc3c(O)cc(S(=O)(=O)O)cc3c2)cc1 14.1%, Cc1ccc(S(=O)(=O)Nc2ccc(O)c(S(=O)(=O)c3ccc(C)cc3)c2)cc1 6.97%, O=S(=O)(c1ccccc1)c1cc(O)ccc1O 6.16%, CCCN(CCC)C(=O)C1CCCN(S(=O)(=O)c2ccc3c(c2)oc(=O)n3C)C1 (stereo not drawn) 7.01%, O=C(COC(=O)Cc1ccc(Br)cc1)NC1CC1 4.98%, O=C(COc1ccc(Cl)cc1)N(Cc1ccccc1)c1nc(-c2ccccc2)cs1 9.03%, O=c1n(-c2ccccc2)c(=O)n2n1CCCC2 -0.32%, CCCCN(CC)CCCNC(=O)CC1Oc2ccccc2NC1=O (stereo not drawn) 0.11%, CCOc1ccccc1C(C(=O)NC1CCCC1)N(Cc1ccco1)C(=O)CNC(=O)c1ccco1 (stereo not drawn) 5.39%, O=C(CN1c2ccccc2Sc2ccccc21)NNC(=S)Nc1ccc(Cl)cc1 15.4%, CCOC(=O)C(CO)(NC(C)=O)C(=O)OCC 3.77%, COc1ccccc1OCc1cc(C(=O)N2CC3C[C@@H]4CC2C[C@H](C3)C4)no1 3.59%, CCOc1ccccc1NC(=O)C(NCCc1ccc(OC)cc1)c1ccccc1 (stereo not drawn) -0.19%, CCC(C(=O)Nc1cccc(C(F)(F)F)c1)c1ccccc1 (stereo not drawn) 17.9%, CN(C)CCNC(C(=O)Nc1cc(Cl)cc(Cl)c1)c1ccccc1 (stereo not drawn) 5.37%, CCOc1ccccc1NC(=O)C(NCC1CCCCC1)c1ccccc1 (stereo not drawn) 4.44%, CCOc1ccccc1NC(=O)C(OC(=O)C1CC1)c1ccccc1 (stereo not drawn) -2.99%, CCOc1ccccc1NC(=O)C(OC(=O)c1ccccc1)c1ccccc1 (stereo not drawn) 12.2%, CC(NC(=O)c1ccco1)C(=O)N1CCCCC1 (stereo not drawn) 3.98%, O=C(COC(=O)c1cccnc1Cl)NC1CCCCC1 4.82%, CC(C)Cc1cc(C(=O)N2CCN(c3ccc(F)cc3)CC2)no1 0.62%, COc1cccc(C(=O)NC(=S)Nc2ccccc2N2CCOCC2)c1 6.71%, COc1ccc(C)cc1S(=O)(=O)N1CCC(C(=O)NCCc2ccccc2)CC1 14.5%, COC(=O)c1ccc(Cl)c(NC(=O)CSc2nnc(-c3ccncc3)o2)c1 4.07%, OC1CCN(Cc2cn(Cc3ccccc3)nc2-c2cc3ccccc3o2)CC1 5.47%, O=C(Nc1ccc(Cl)cc1)Nc1nnc(CSCc2ccccc2Cl)s1 12.1%, CN(C(=O)COc1ccccc1)c1ccc([N+](=O)[O-])cc1 7.5%, Cc1ccccc1OCCNC(=O)c1ccco1 3.61%, Cc1ccc(C(=O)NCC(C)NC(=O)c2ccc(C)c(C)c2)cc1C (stereo not drawn) 4.02%, CCOc1ccc(N2CC(C(=O)NCc3ccco3)CC2=O)cc1 (stereo not drawn) -1.21%, Cc1onc(-c2ccccc2)c1C(=O)NC(=S)NNC(=O)c1ccncc1 0.31%, CCCN(C(=O)Cc1csc(-c2ccccc2)n1)C1CCS(=O)(=O)C1 (stereo not drawn) 4.87%, CCOC(=O)c1c(NC(=O)CSc2cccc[n+]2[O-])sc(C(=O)Nc2ccccc2)c1C 7.58%, CCOC(=O)c1c(NC(=O)CN2CCN(C)CC2)sc(C(=O)Nc2ccccc2)c1C 8.53%, CCOc1ccc(S(=O)(=O)Nc2ccccc2C(=O)Nc2ccccc2N2CCOCC2)cc1 1.24%, Cc1ccc(OC(=O)c2cccc(S(=O)(=O)N3CCN(C)CC3)c2)c(Br)c1 10%
